Assay outcomes deposited in PubChem by National Center for Advancing Translational Sciences (NCATS).
Pf growth 48h = inhibits P. falciparum growth in the first generation, 48 h; P. falciparum luciferase growth in erythrocytes, 48 h; Potency, µM (highest dose often 28.7 µM), for inactives: top-dose activity change, negative = inhibition, usual class: inhibitors; 310,000 tested, 5.9% active; also: % is scaled to controls: 0 for no effect and ±100 for the full control effect
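In quantitative HTS format, infected erythrocytes bearing luciferase-reporter parasites were treated for a single generation at 37 C. Luminescence after adding detection reagent served as the growth measure.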
Pf growth 96h = P. falciparum growth inhibition at 96 hours | P. falciparum luciferase reporter growth, 96 h | Potency, µM (doses to about 28.7 µM), for inactives: at the top dose activity change, negative = inhibition, usual class: inhibitors | 320,000 tested, 6.9% active; also: % is scaled to controls: 0 for no effect and ±100 for the full control effect
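P. falciparum expressing integrated firefly luciferase grown in erythrocytes (2% hematocrit, 0.05% parasitemia final) with compounds for 96 hours at 37 C, 5% CO2. Growth inhibition read as loss of luminescence after adding luciferase detection reagent.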
AMA1-RON2 inh = disrupts binding of P. falciparum AMA1 to RON2; AlphaScreen AMA1-biotinylated RON2 peptide binding; Potency, µM (series often up to 58.2 µM), for inactives: at the highest dose activity change, negative = inhibition, actives largely listed as inhibitors; 360,000 tested, 0.2% active;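 also: 0% = vehicle wells and -100% = peptide control; nearly all actives have a fitted effect of over 45% in size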
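AMA1 (3D7) with his tag at 25 nM final met compounds first, then biotinylated RON2 peptide at 25 nM; detection used donor plus acceptor beads, 10 µg/mL apiece, read by AlphaScreen after 30 min at room temperature.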
SARS PLpro yeast = SARS-CoV PLP inhibition in yeast | S. cerevisiae expressing SARS-CoV PLpro, growth rescue | AID 485353 | 330,000 tested, 0.19% active | Potency, µM (highest dose often 32.9 µM), inactives show top-dose activity, positive = growth rescue, most hits filed as activators; calls by dose curve; also: 0% is about no effect; nearly all actives have a fitted effect of over 55% in size
The depositor's hits bear a star. A selection: hits, their analogues and other compounds. The true share with any hit is near 9.4%. Unless noted, calls follow the shape of the dose curve; as a rule, active = well fitted curve in the direction sought with a large enough effect; inconclusive = small, poorly fitted or top-dose-only effect, or another doubt; inactive = no such curve, though single readings can be large; an effect the other way counts as inactive or inconclusive. Potency is read from the fitted curve at half-maximal effect.

Results for O=C(Nc1cccc2ccccc12)N1CCCN(c2c(Cl)cncc2Cl)CC1 ?
Pf growth 48h: inconclusive; Pf growth 96h: 5.9µM*; AMA1-RON2 inh: 8%; SARS PLpro yeast: 0%

Results for CCOC(=O)c1sc(NC(=O)CCSC)nc1C ?
Pf growth 48h: inconclusive; Pf growth 96h: 16%; AMA1-RON2 inh: -11%; SARS PLpro yeast: -10%

What do the screens show for `CC1CCCN(S(=O)(=O)c2ccc(C(=O)Nc3nnc(C4CC4)o3)cc2)C1` (configuration not stated)?
Pf growth 48h: inconclusive; Pf growth 96h: inconclusive; AMA1-RON2 inh: 52%; SARS PLpro yeast: 19%

What do the screens show for `CCCn1c(Nc2nc3ccccc3n2C)nc2ccccc21`?
Pf growth 48h: 7.4µM*; Pf growth 96h: 7.4µM*; AMA1-RON2 inh: 28%; SARS PLpro yeast: -20%

Results for O=C1c2ccccc2C(=O)N1c1nc(-c2cccs2)cs1 ?
Pf growth 48h: 50%; Pf growth 96h: 15µM*; AMA1-RON2 inh: -4%; SARS PLpro yeast: -4%

How did O=C(CC1SC(N2CCCC2)=NC1=O)Nc1ccc(C(=O)N2CCN(c3cccc(Cl)c3)CC2)cc1 (configuration not stated) do in these assays?
Pf growth 48h: 8.3µM*; Pf growth 96h: inconclusive; AMA1-RON2 inh: 0%; SARS PLpro yeast: -2%

How did Cc1nn(Cc2ccccc2)c(C)c1C(=O)OCC(=O)c1cc(C)n(CC(F)(F)F)c1C do in these assays?
Pf growth 96h: inconclusive; AMA1-RON2 inh: -9%; SARS PLpro yeast: 3%

What do the screens show for `O=C(COc1coc(CN2CCN(c3ccc(F)cc3)CC2)cc1=O)Nc1ccccc1`?
Pf growth 48h: inconclusive; Pf growth 96h: -5%; AMA1-RON2 inh: 1%; SARS PLpro yeast: 1%

How did COC(=O)C1=CN(C2CC2)C=C(C(=O)OC)C1c1ccccc1OC do in these assays?
Pf growth 48h: 12µM*; Pf growth 96h: -12%; AMA1-RON2 inh: 7%; SARS PLpro yeast: 6%

How did COc1cc2[nH]c(=O)n(CCCCCC(=O)N3CCN(c4ccccc4)CC3)c(=O)c2cc1OC do in these assays?
Pf growth 48h: 7.4µM*; Pf growth 96h: 30%; AMA1-RON2 inh: -26%; SARS PLpro yeast: 0%

How did Cc1ccc(-c2nnc3ccc(SCC(=O)N4CCc5ccccc54)nn23)cc1 do in these assays?
Pf growth 48h: 22%; Pf growth 96h: 41%; AMA1-RON2 inh: 0%; SARS PLpro yeast: 6%

How did CCCCCCCCC(=O)NCc1ccc(O)c(OC)c1 do in these assays?
Pf growth 48h: -23%; Pf growth 96h: 0%; AMA1-RON2 inh: 8%

Results for Cc1ccc(/C=N\NC(=O)CC(=O)NCCc2ccccc2)cc1 ?
Pf growth 48h: 2%; Pf growth 96h: -13%; AMA1-RON2 inh: 27%; SARS PLpro yeast: -6%

Results for O=C(CN1CCN(C(=O)N2CCOCC2)CC1)Nc1ccc(Br)cc1 ?
Pf growth 48h: 21%; Pf growth 96h: inconclusive; AMA1-RON2 inh: -16%

Results for Cc1ccc(S(=O)(=O)N2CCCN(S(=O)(=O)c3ccc4ccccc4c3)CC2)cc1 ?
Pf growth 48h: inconclusive; Pf growth 96h: 10µM*; AMA1-RON2 inh: -7%; SARS PLpro yeast: -14%

How did O=[N+]([O-])c1ccc(-c2nnc3cccc(Cl)n23)cc1 do in these assays?
Pf growth 48h: 13%; Pf growth 96h: -7%; AMA1-RON2 inh: -6%; SARS PLpro yeast: 0%

How did CCOC(=O)c1c(-c2ccc(C)o2)csc1NC(=O)CSc1nncs1 do in these assays?
Pf growth 48h: 10µM*; Pf growth 96h: 31%; AMA1-RON2 inh: -10%; SARS PLpro yeast: -6%

How did CC1=C(C(=O)N(C(C)C)C(C)C)CC(CC(=O)NCCc2ccccn2)C(=O)N1Cc1ccc(C(C)(C)C)cc1 (configuration not stated) do in these assays?
AMA1-RON2 inh: 1%

What do the screens show for `COc1ccc(/C=N/NC(=O)c2ccc(O)cc2)cc1CN1CCCc2ccccc21`?
Pf growth 48h: inconclusive; Pf growth 96h: 2.3µM*; AMA1-RON2 inh: inconclusive; SARS PLpro yeast: -8%

How did CC(C)(C)C(=O)/C(=C/c1ccncc1)n1cncn1 do in these assays?
Pf growth 48h: 7.4µM*; Pf growth 96h: -24%; AMA1-RON2 inh: -5%; SARS PLpro yeast: 5%

Results for O=c1[nH]c2ccccc2n1C1CCN(C(c2ccnc3ccccc23)c2nnnn2-c2ccc3c(c2)OCCO3)CC1 (configuration not stated) ?
AMA1-RON2 inh: -4%

Results for Fc1ccc(CCNCc2ccc(Br)cc2)cc1 ?
Pf growth 48h: -11%; Pf growth 96h: 12%; AMA1-RON2 inh: inconclusive; SARS PLpro yeast: -8%

What do the screens show for `O=C(Cc1ccc(F)cc1)N1CCC(CC2CC(c3ccc(Cl)cc3)=NO2)(C(=O)NCC2CCCCC2)CC1` (configuration not stated)?
Pf growth 48h: inconclusive; Pf growth 96h: 4.7µM*; AMA1-RON2 inh: -4%; SARS PLpro yeast: -1%

How did CCCN(Cc1cc2ccc(C)cc2[nH]c1=O)C(=O)c1cccnc1 do in these assays?
Pf growth 48h: inconclusive; AMA1-RON2 inh: -3%; SARS PLpro yeast: 0%

What do the screens show for `COc1cc(/C=C2\C(=O)N(c3ccccc3)N=C2C)ccc1Oc1ccc([N+](=O)[O-])cc1[N+](=O)[O-]`?
Pf growth 48h: -17%; Pf growth 96h: 10µM*; AMA1-RON2 inh: -28%; SARS PLpro yeast: -21%

Results for O=C(CCc1ccccc1)OCC(=O)c1ccc([N+](=O)[O-])cc1 ?
Pf growth 48h: 21%; Pf growth 96h: 12µM*; AMA1-RON2 inh: -12%; SARS PLpro yeast: 1%

What do the screens show for `COc1cccc(/C=N/NC(=O)C[n+]2ccccc2)c1O`?
Pf growth 48h: inconclusive; Pf growth 96h: 5.9µM*; AMA1-RON2 inh: -43%; SARS PLpro yeast: inconclusive

What do the screens show for `CO/N=C(/C(=O)N[C@@H]1C(=O)N2C(C(=O)O)=C(CSC(=O)c3ccco3)CSC12)c1csc(N)n1` (some centres not stated)?
Pf growth 48h: inconclusive; Pf growth 96h: 13µM*

Results for Cc1cc(Cl)ccc1OCC(=O)NCCCN1CCOCC1 ?
Pf growth 48h: 2%; Pf growth 96h: inconclusive; AMA1-RON2 inh: 0%; SARS PLpro yeast: -3%

Results for Cc1cc(-c2cc(C(=O)NC3CCCC3)on2)nc(NCC2CC2)n1 ?
Pf growth 48h: 13%; Pf growth 96h: 17%; AMA1-RON2 inh: 11%; SARS PLpro yeast: 2%

Results for CCO/C(C)=N/n1c2nc3ccccc3nc2c2c(=O)n(CC(C)C)c(C)nc21 ?
Pf growth 48h: 2.9µM*; Pf growth 96h: 2.3µM*; AMA1-RON2 inh: -10%; SARS PLpro yeast: 8%

Results for CC(C)(C)C1=CC(=O)C(N2CCOCC2)=CC1=O ?
Pf growth 48h: 10µM*; Pf growth 96h: 15µM*; AMA1-RON2 inh: -25%; SARS PLpro yeast: -14%

Results for CNc1nc(Cl)c(SC)c(NCc2cccc(OC)c2)n1 ?
Pf growth 48h: 0%; Pf growth 96h: 0%; AMA1-RON2 inh: -9%; SARS PLpro yeast: -4%
